In ChEMBL document CHEMBL1157539, “Thousands of chemical starting points for antimalarial lead identification” (Nature, 2010):

Tested on: Plasmodium falciparum
Test: GSK_TCMDC: Inhibition of Plasmodium falciparum 3D7 in whole red blood cells, using parasite LDH activity as an index of growth. Test compounds present at 2uM
Format: functional

Compound | Inhibition [%]
CC(=O)NCCNc1cc(N2CCc3ncnc(Nc4ccc(OCc5c(F)cccc5F)c(Cl)c4)c3C2)ncn1 | 100
NC(=O)c1ccc(C(=O)Nc2cccc(-c3csc(-c4nc5ccccc5[nH]4)c3)c2)cc1 | 100
CC(C)S(=O)(=O)N1CCN(Cc2ccc3c(c2)nc(NC(=O)c2ccsc2)n3C[C@H](O)c2ccccc2)CC1 | 91
O=C1C(=Cc2cc(Cc3ccccc3)ccc2O)SC(=S)N1Cc1ccccc1 | 98
CCCCCCCc1c(C)nc2c(OC)cccc2c1O | 89
CCC[C@@H]([C@@H](CC1CCCCC1)C(=O)N[C@H](C(=O)Nc1nccs1)C(C)(C)SCCNC(=O)OCc1ccccn1)N(O)C=O | 99
CCCC(CNCc1cccc(SC(F)(F)F)c1)CNc1cc(=O)c2ccccc2[nH]1 (stereo not given) | 100
Cc1ccc(NC(=O)c2ccc(CN3CCCN(CCC(C)C)CC3)cc2)cc1F.O=C(O)C(F)(F)F | 91
Cc1ccc2[nH]c3c(c2c1)CC(C(=O)NCCC(C)C)NC31CCN(Cc2ccccc2)CC1 (stereo not given) | 95
CCCCCCCn1c(=N)n(CC(O)c2ccc(Cl)c(Cl)c2)c2ccccc21.Cl (stereo not given) | 98
O=C(/C=C/c1ccccc1O)NCCCCCN1CCC(c2c[nH]c3ccccc23)CC1 | 95
Cc1cc(N2CCCC2)nc(Nc2ccc(NC(=O)c3ccco3)cc2)n1 | 100
O=C(/C=C/c1ccc(Cl)c(Cl)c1)NCCC(CN1CCC(c2c[nH]c3ccccc23)CC1)c1ccccc1 (stereo not given) | 100
Cl.c1cc2[nH]c(CCCCc3nc4cc(C5=N[C@H]6CCCC[C@H]6N5)ccc4[nH]3)nc2cc1C1=N[C@H]2CCCC[C@H]2N1 | 90
CC(C)CCN(Cc1cncn1Cc1cccc(Cl)c1)C(=O)c1cncc(-c2ccccc2)c1 | 99
CN(C)Cc1cccc(-c2ccc(NC(=O)c3ccc4c(=O)n(Cc5ccoc5)cnc4c3)cc2)c1 | 98
Nc1cccc(CNCc2cccc(-c3ccc(-c4nc5ccccc5[nH]4)cc3)c2)c1.O=C(O)C(F)(F)F | 100
CCN1CCN(CCCCNc2c3ccccc3nc3ccccc23)CC1.Cl | 100
CNC(=O)NC1=NC(C)(C)N(OCCCOc2cc(Cl)c(Cl)cc2Cl)C(N)=N1 | 97
CCCc1nc2c(N3CC(NC(=O)/C=C/c4ccccc4)C3)cccc2n1C1CC1 | 83

Compound | Inhibition [%]
C=C[C@]1(C)C[C@@H](OC(=O)CSC2CN3CCC2C3)[C@@]2(C)C3C(=O)CC[C@@]3(CC[C@H]2C)[C@@H](C)[C@@H]1O.Cl (stereo not given in full) | 91
COc1cc(Cc2cnc(N)nc2N)ccc1OCc1ccc(F)c(F)c1 | 90
Cc1c(C)n(C2CCCC2)c2ncnc(OC3CCN(CC(=O)NC4CC4)CC3)c12 | 95
Cc1cccn2c(=O)c3cc(C(=O)NCc4cccnc4)c(=N)n(CCc4ccccc4)c3nc12 | 99
Cc1ccc(-c2cc(C(=O)Nc3ccc(S(=O)(=O)N(C)Cc4ccccc4)cc3)[nH]n2)c(O)c1 | 99
COc1ccc(C)c(Nc2ccnc(Nc3cccc(-c4nc5ccccc5[nH]4)c3)n2)c1.Cl | 98
CC[C@H]1CN2CCc3c([nH]c4ccccc34)[C@@H]2C[C@@H]1CC1c2cc(OC)c(OC)cc2CCN1C.Cl (stereo not given in full) | 85
CC(C)(C)CC(=O)Nc1ccc(Nc2cc(-c3ccncc3)cc3ncc(C(N)=O)cc23)cc1 | 97
COc1ccc(CN2CCCN(Cc3cccc(NC(=O)c4ccc(-c5ccccc5)cc4)c3)CC2)cc1.O=C(O)C(F)(F)F | 94
COc1cc(-c2cc3cc(Cl)c(Cl)cc3[nH]2)ccc1C(=O)NCCC1CCCN1C.O=C(O)C(F)(F)F (stereo not given) | 91
CC1CCN(c2nc(C(=O)Nc3ccc(F)cc3C(F)(F)F)c(C(C)C)s2)CC1.O=C(O)C(F)(F)F | 100
Cc1[nH]c(C)c(-c2ccc(OCc3ccc(F)cc3)cc2)c(=O)c1Br | 98
CCOc1ccc(NC(=O)c2cccc(CN3CCCN(Cc4cccc(O)c4)CC3)c2)cc1.O=C(O)C(F)(F)F | 95
CCCCCCNC(=O)C1Cc2c([nH]c3cc(Cl)ccc23)C2(CCN(CCC)CC2)N1 (stereo not given) | 92
COc1cc([N+](=O)[O-])ccc1NC(=O)Nc1ccc(OC(F)(F)F)cc1 | 84
COc1nc(Nc2cccc(C)c2)nc(OC)n1 | 94
C=CCOC(=O)N1CCC(CNCc2cccc(-c3cccc(-c4nc5ccccc5[nH]4)c3)c2)C1.O=C(O)C(F)(F)F (stereo not given) | 100
COc1cc(C)c(NC(=O)c2cccc3c(=O)c(C)c(-c4ccccc4)oc23)cc1OC | 86
CC(C)NCc1cccc(-c2cccc(NC(=O)c3cccc(C#N)c3)c2)c1.O=C(O)C(F)(F)F | 99
CCCCCCN1CCCN(Cc2ccc(C(=O)Nc3ccc(Cl)cc3)cc2)CC1.O=C(O)C(F)(F)F | 89
